Several values for one entry are separate records, joined by “and”; a condition that tells them apart may be missing. Equal values may be shown once. Records with an inconclusive call do not appear. Activity calls are given as the source filed them. Calls come from the whole dose curve; as a rule, active = well fitted inhibition curve with a large enough effect; inconclusive = small, poorly fitted or top-dose-only effect; inactive = no such curve, though single readings can be large or run the other way.
target: Cytochrome P450 2C9 (Homo sapiens) (UniProt P11712); experiment: qHTS Assay for Inhibitors and Substrates of Cytochrome P450 2C9 (AID 883); conditions: recombinant CYP2C9, luciferin-H luminescence, 60 min; series mostly up to 57.1 µM; activity change, negative = inhibition: at the top concentration; note: nearly all actives have a fitted effect of over 60% in size
Description: NIH Molecular Libraries Screening Centers Network [MLSCN] NIH Chemical Genomics Center [NCGC] MLSCN Grant: None NCGC Assay Overview: The P450 gene superfamily is involved in the metabolism and clearance of xenobiotics. This assay used human CYP2C9 to measure the hydroxylation of deoxyluciferin (Luciferin-H; P450 Glo-Buffer) to luciferin. The luciferin is then measured by luminescence after the addition of a luciferase detection reagent. Luciferin-H concentration in the assay was equal to its Michaelis constant KM for CYP2C9. Inhibitors and some substrates limit the production of luciferin, and decrease measured luminescence.
NCGC Assay Protocol Summary: Two uL of enzyme and substrate mix (final concentrations: 10nM CYP2C9, 100uM Luciferin-H, 25mM KPO4) were dispensed into a white, solid bottom 1536-well microtiter plate. 23nL of compound was transferred by a pin tool. The plate was incubated at 37C for 10 min. Two uL of an NADPH regeneration solution (Promega supplied reagent) was dispensed and the reaction was allowed to continue for 60 min at 37C. Then the reaction was stopped by reconstituted P450 Glo-Buffer. After another 20 min of incubation the plate was read on the ViewLux (Perkin Elmer) at 60 sec exposure and 2x2 binning. This protocol was carried out with Promega-Glo reagents and further information can be found at http://www.promega.com/tbs/tb325/tb325.pdf. Data were normalized to the to AC100 inhibition (57uM sulphaphenazole). Keywords: P450, CYP2C9, Luciferase, MLSMR, MLSCN, NIH Roadmap, qHTS, NCGC
% is set by controls: 0 for no effect and ±100 for the full control effect; potency is the fitted concentration of half-maximal effect.

Cytochrome P450 2C9 (Homo sapiens), sequence (P11712 whole entry, looked up): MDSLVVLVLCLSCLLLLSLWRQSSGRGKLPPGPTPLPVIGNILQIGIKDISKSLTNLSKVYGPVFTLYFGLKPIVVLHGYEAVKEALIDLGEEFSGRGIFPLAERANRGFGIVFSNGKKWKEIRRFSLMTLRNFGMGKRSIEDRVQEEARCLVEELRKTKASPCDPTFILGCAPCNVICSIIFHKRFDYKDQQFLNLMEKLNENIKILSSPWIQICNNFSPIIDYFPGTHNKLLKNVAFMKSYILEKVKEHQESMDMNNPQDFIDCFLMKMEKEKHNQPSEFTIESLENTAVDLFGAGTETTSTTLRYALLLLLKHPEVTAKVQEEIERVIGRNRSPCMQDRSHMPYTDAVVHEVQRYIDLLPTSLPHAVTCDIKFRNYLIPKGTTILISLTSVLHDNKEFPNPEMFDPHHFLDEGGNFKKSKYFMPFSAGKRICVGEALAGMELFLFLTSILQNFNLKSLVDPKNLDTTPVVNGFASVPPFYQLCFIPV

With N[C@H](Cc1ccc(Cl)cc1)C(=O)O as the molecule, how does the “activity change, negative = inhibition” value read?
Its value is 6.91% (inactive).

How did the activity change, negative = inhibition turn out when CC1=C(C)CC(c2ccccc2)C(C(=O)c2ccccc2O)C1 (stereo not given) was run?
The activity change, negative = inhibition was -27.8% [at 11.4 µM] (inactive).

For CCCCCCCC1=CC2=CC(=O)C(C)(O)C(=O)C2=CN1CCCC (stereo not given), which activity change, negative = inhibition is on record?
Its activity change, negative = inhibition is 13.4% [at 11.4 µM] (inactive).

For O=C(N/N=C\c1ccccc1O)c1ccccc1O, which “activity change, negative = inhibition” value is on record?
Its value is 15% (inactive).

Which activity change, negative = inhibition does the source give for Cc1c(O)ccc2c1OCO2 here?
Its activity change, negative = inhibition is -0.37% [at 11.4 µM] (inactive).

Which “activity change, negative = inhibition” value does the source give for COc1cc(-c2ccc(N=Nc3ccc4c(S(=O)(=O)O)cc(S(=O)(=O)O)c(N)c4c3O)c(OC)c2)ccc1N=Nc1ccc2c(S(=O)(=O)O)cc(S(=O)(=O)O)c(N)c2c1O here?
The value was -6.67% (inactive).

With COC(=O)C1=C(C)NC(C)=C([N+](=O)[O-])[C@@H]1c1ccccc1C(F)(F)F as the molecule, how does the Potency read?
Its Potency is 0.158 µM (active).

With C=C[C@H](N)CCC(=O)O as the molecule, how does the “activity change, negative = inhibition” value read?
Its value is 13.4% (inactive).

For O=C(OCCN1CCCCC1)c1c[nH]c2ccccc12, which Potency is on record?
The Potency was 2 µM (active).

For CSc1nc(NC2CCCC2)c([N+](=O)[O-])c(NC2CCCC2)n1, which Potency is on record?
Its Potency is 2 µM (active).

How did the “activity change, negative = inhibition” value turn out when COc1ccc(/C=C\C(=O)Nc2ccccc2C(=O)O)cc1OC was run?
The value was -19.5% (inactive).

For CN(C)CCCSc1ccccc1NC(=O)/C=C\c1ccccc1, which “activity change, negative = inhibition” value is on record?
Its value is -1.42% (inactive).

For CCCCCCC1=Cc2cc(OC)c(OC)cc2C(C(C(C)=O)C(=O)OCC)O1 (stereo not given), which activity change, negative = inhibition is on record?
The activity change, negative = inhibition was 25.3% [at 11.4 µM] (inactive).

N#C/C(=C\c1ccc(O)c(O)c1)C(=O)Nc1ccccc1 was tested. Which “activity change, negative = inhibition” value did it give?
Its value is -7.35% (inactive).

With COc1ccc(C(=O)Oc2cc(OC)cc(OC)c2C(C)=O)cc1 as the molecule, how does the activity change, negative = inhibition read?
The activity change, negative = inhibition was 19.9% [at 11.4 µM] (inactive).

Which Potency does the source give for COC(=O)/C=C\c1cc(O)ccc1O here?
The Potency was 7.94 µM (active).

For CC#CCOC(=O)c1c(C)nc2sc3c(c2c1N)CC[C@@H](O)C3, which “activity change, negative = inhibition” value is on record?
The value was 7.69% (inactive).

For C=C[C@@]1(C)CC(=O)[C@@]2(O)[C@@]3(C)[C@@H](O)CCC(C)(C)[C@@H]3[C@H](OC(=O)CCN(C)C)[C@H](OC(C)=O)[C@@]2(C)O1, which Potency is on record?
Its Potency is 0.126 µM (active).

CCS(=O)(=O)N1CCC[C@H]2CN3CCc4cc(OC)ccc4[C@@H]3C[C@@H]21 was tested. Which “activity change, negative = inhibition” value did it give?
Its value is 36.8% (inactive).

With CCCN(CCC)C[C@@H]1CCCCN1CCNC(=O)N1c2ccccc2C(=O)Nc2cccnc21 as the molecule, how does the “activity change, negative = inhibition” value read?
The value was 47.9% (inactive).

For CS(=O)(=O)c1ccc(-c2cc(Br)sc2-c2ccc(F)cc2)cc1, which Potency is on record?
Its Potency is 0.794 µM (active).

Which activity change, negative = inhibition does the source give for Cc1c(O)c(=O)c2ccccc2n1C here?
The activity change, negative = inhibition was 25.8% [at 11.4 µM] (inactive).

With CN(C)c1ccc(/C=C2/C(=O)Nc3ccccc32)cc1 as the molecule, how does the Potency read?
The Potency was 5.01 µM (active).

For CC(C)(C)OC(=O)C1=NOC2(C=CC(=O)C=C2)C1, which activity change, negative = inhibition is on record?
The activity change, negative = inhibition was -5.68% [at 11.4 µM] (inactive).

COc1cc2nc(N3CCN(C(=O)[C@H]4CCCO4)CC3)nc(N)c2cc1OC was tested. Which Potency did it give?
Its Potency is “inactive”.

For CCOC(=O)C1=C(C)NC(C)=C(C(=O)OC)[C@H]1c1cccc([N+](=O)[O-])c1, which Potency is on record?
Its Potency is 1.58 µM (active) and 158 nM (active).

Which “activity change, negative = inhibition” value does the source give for COc1[nH]c2ccc(F)cc2c1C(=O)OCC1CCN(CCNS(C)(=O)=O)CC1 here?
The value was 66.3% (inactive).

For Cc1c(C(=O)NN2CCOCC2)nn(-c2ccc(Cl)cc2Cl)c1-c1ccc(I)cc1, which Potency is on record?
The Potency was 6.31 µM (active).

CC(C)=CCC1(CC=C(C)C)C(=O)C(C(=O)c2ccccc2)=C2OC(C)(C)CCC2(CC=C(C)C)C1=O (stereo not given) was tested. Which activity change, negative = inhibition did it give?
The activity change, negative = inhibition was -24.2% [at 11.4 µM] (inactive).

For O=C(O)c1ccc2c3c1cccc3c(=O)n1c3ccccc3nc21, which Potency is on record?
The Potency was 0.158 µM (active).

How did the Potency turn out when Cc1nc2c(O)cccc2c(=O)[nH]1 was run?
Its Potency is 3.98 µM (active).

How did the Potency turn out when C=CC(C)(C)c1[nH]c2ccccc2c1C1=C(O)C(=O)C(c2c[nH]c3c(CC=C(C)C)cccc23)=C(O)C1=O was run?
Its Potency is 7.94 µM (active).

Cc1noc(NS(=O)(=O)c2cccc3c(N(C)C)cccc23)c1C was tested. Which Potency did it give?
Its Potency is 0.631 µM (active).

For COC(=O)C1=NOC2(C=C(Br)C(OC)=C(Br)C2=O)C1 (stereo not given), which activity change, negative = inhibition is on record?
Its activity change, negative = inhibition is -4.18% [at 11.4 µM] (inactive).

How did the activity change, negative = inhibition turn out when COC(=O)C(C(C)=O)C(=O)C(Cc1ccccc1)NC(=O)OCc1ccccc1 (stereo not given) was run?
The activity change, negative = inhibition was 2.74% [at 11.4 µM] (inactive).

CCCCCN=c1ccn(Cc2ccccc2)c2ccccc12 was tested. Which Potency did it give?
Its Potency is 0.316 µM (active).

For CNC(=O)Oc1ccc2c(c1)[C@@]1(C)CCN(C)[C@@H]1N2C, which “activity change, negative = inhibition” value is on record?
The value was 11.3% (inactive).

CCCN=C(N)NCCC[C@H](N)C(=O)O was tested. Which Potency did it give?
Its Potency is 3.98 µM (active).

For COc1ccc2c(c1)c(CC(=O)N1CCOCC1)c(C)n2C(=O)c1ccc(Cl)cc1, which Potency is on record?
Its Potency is 39.8 µM (active).

Which activity change, negative = inhibition does the source give for COc1ccc(C(=O)CC(=O)c2c(O)cc(OC)cc2OC)cc1 here?
Its activity change, negative = inhibition is -6.49% [at 11.4 µM] (inactive).

Reference: PubChem BioAssay (NCATS)
